Source: PubChem BioAssay
NPC1 promoter act: qHTS Assay for NPC1 Promoter Activators. Huh7 NPC1 promoter luciferase reporter, 24 h. Potency, µM (doses to about 9.22 µM), inactives show at the top dose activation, actives largely listed as activators. 320,000 tested, 2.4% active. AID 485313, 2010; also: % of control where 0% means no effect; nearly all actives have a fitted effect of over 60% in size
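Huh7 reporter cells (NPC1 promoter driving luciferase) are dosed with compound for 24 h at 37 °C, 5% CO2; luciferase detection reagent is then added and luminescence measured after 10 min at ambient temperature.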
KinaseGlo FLuc: Counterscreen for Luciferase (Kinase-Glo TM) Inhibition. Luciferin 4-monooxygenase (Photuris pensylvanica), Q27757. Kinase-Glo luciferase, ATP luminescence, 8 min. Potency, µM (highest dose often 38.3 µM), for the others: at the top dose activity change, negative = inhibition, actives largely listed as inhibitors. 200,000 tested, 0.28% active; also: % is scaled to controls: 0 for no effect and ±100 for the full control effect; nearly all actives have a fitted effect of over 60% in size
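Substrate mix (final 50 mM imidazole pH 7.2, 50 mM KCl, 7 mM MgCl2, 10 uM ATP, 0.01% Tween 20, 0.05% BSA) plus pin-tool compound, then Kinase-Glo detection mix; 8 min ambient, luminescence read.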
Rab9 promoter act: qHTS Assay for Rab9 Promoter Activators. Potency, µM (doses to about 9.22 µM), inactives show top-dose activation, negative = inhibition, usual class: activators. Huh7 Rab9 promoter-luciferase reporter, luminescence, 24 h. 320,000 tested, 2.8% active. AID 485297, 2010; also: % of control where 0% means no effect; nearly all actives have a fitted effect of over 60% in size
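Stable Rab9-luc Huh7, 1500 cells/well, 2 h settle; cmpd in DMSO, 24 h, 37 °C/5% CO2; luciferase reagent 10 min RT; luminescence.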
SMN2 splice up: qHTS Assay for Enhancers of SMN2 Splice Variant Expression | HEK293 SMN2-luciferase splicing reporter, luminescence, 30-36 h | Potency, µM (titrated, usually from 46.1 µM), for inactives: top-dose activity change, positive = activation, hits mostly activators | 210,000 tested, 2.8% active | AID 1458, 2008; also: % of control where 0% means no effect; nearly all actives have a fitted effect of over 55% in size
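HEK293 cells carry an SMN2 […]–luciferase reporter in which exon 7 inclusion puts luciferase in frame. Cells were plated 10-12 h before compound addition, then incubated 30-36 h at 37C. ONE-Glo luminescence was read; sodium butyrate at 4.5 mM final served as control.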
FLuc counter: qHTS profiling assay for firefly luciferase inhibitor/activator using purifed enzyme and Km concentrations of substrates (counterscreen for miR-21 project); Luciferin 4-monooxygenase (Photinus pyralis), P08659; purified FLuc, Km substrates, luminescence inhibition; Potency, µM (top dose mostly 57.5 µM), without a hit: at the top dose activity change, negative = inhibition, most hits filed as inhibitors; 360,000 tested, 6.9% active; AID 588342, 2011;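 also: plate controls were vehicle for no effect and reference inhibitor for full effect; nearly all actives have a fitted effect of over 55% in size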
Target sequence (P08659 whole entry, looked up): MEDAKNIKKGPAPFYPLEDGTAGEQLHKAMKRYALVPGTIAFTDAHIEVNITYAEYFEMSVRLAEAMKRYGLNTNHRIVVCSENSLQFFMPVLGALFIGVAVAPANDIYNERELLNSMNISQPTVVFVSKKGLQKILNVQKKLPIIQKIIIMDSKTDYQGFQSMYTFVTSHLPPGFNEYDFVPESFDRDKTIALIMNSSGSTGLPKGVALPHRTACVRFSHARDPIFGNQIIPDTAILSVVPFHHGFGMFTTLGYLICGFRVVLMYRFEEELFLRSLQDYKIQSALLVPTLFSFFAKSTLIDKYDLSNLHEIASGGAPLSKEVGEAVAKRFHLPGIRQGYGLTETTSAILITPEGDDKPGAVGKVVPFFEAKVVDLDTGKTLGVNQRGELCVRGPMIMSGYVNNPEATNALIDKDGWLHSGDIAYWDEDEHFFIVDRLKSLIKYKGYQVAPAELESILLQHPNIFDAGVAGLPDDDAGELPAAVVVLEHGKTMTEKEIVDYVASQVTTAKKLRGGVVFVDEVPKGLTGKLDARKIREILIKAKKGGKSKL
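Purified P. pyralis luciferase, 10 nM final, with Km-level 10 uM D-luciferin and 10 uM ATP in 50 mM Tris acetate pH 7.5, 10 mM Mg acetate, 0.01% Tween-20, 0.05% BSA; 6-point qHTS titration about 60 µM downward; luminescence read.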
ELG1 genotox: qHTS screen for small molecules that induce genotoxicity in human embryonic kidney (HEK293T) cells expressing luciferase-tagged ELG1 | Potency, µM (titrated, usually from 46 µM), without a hit: at the highest dose activity change, positive = activation, hits mostly activators | HEK293T ELG1-luciferase reporter, luminescence, 16 h | 330,000 tested, 1.3% active; also: % of control where 0% means no effect; nearly all actives have a fitted effect of over 60% in size
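Luminescence read-out: rising ELG1-luciferase signal, reflecting elevated ELG1 protein under genetic stress, flags genotoxic compounds. Cells were treated for 16 hr at 37 °C before ONE-Glo detection.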
Starred values were filed as active, the others as inactive; ? = inconclusive; . = not tested or not shown; [ ] = remark or other dose. Compounds with a hit are over-represented: about 7.5% of the library has one in this group of screens. Calls follow the shape of the dose curve; as a rule, active = well fitted curve in the direction sought with a large enough effect; inconclusive = small, poorly fitted or top-dose-only effect, or another doubt; inactive = no such curve, though single readings can be large; an effect the other way counts as inactive or inconclusive. Potency is read from the fitted curve at half-maximal effect.

SMILES	NPC1 promoter act	KinaseGlo FLuc	Rab9 promoter act	SMN2 splice up	FLuc counter	ELG1 genotox
O=C(O)Cn1nnc(-c2ccc(OCc3ccccc3Cl)cc2)n1	2.1%	.	-2.9%	.	19µM*	4.7%
O=C1Cc2ccccc2C(=O)N1c1cccc(Cl)c1	-4.1%	.	1.8%	.	1.0%	4.1%
COc1ccc2nc(SCC(=O)N3CCNC3=O)[nH]c2c1	2.51µM*	-11.7%	2µM*	?	21.3µM*	?
Oc1cc2ccccc2cc1-c1n[nH]c(=S)o1	2.0%	-4.1%	13.8%	5.5%	?	7.6%
Cc1ccccc1C(=O)Nc1ccc(N2CCOCC2)nc1	20.7%	-3.7%	29.4%	8.8%	?	16.2%
Cc1cccc(Nc2nc3c(s2)CCCC3)c1	?	-4.6%	3.55µM*	28.2%[1.84 µM]	4.78µM*	?
O=C(O)c1cccnc1SCc1cn2cc(Br)ccc2n1	-0.1%	5.9%	-3.6%	-1.0%	23.9µM*	-2.2%
Cc1oc(/N=C/c2cccc3ccccc23)c(C#N)c1C	0.2%	13.2%	0.9%	-0.4%	-7.9%	-1.6%
CN(Cc1cccnc1)C(=O)c1cc(COc2ccc3c(c2)CCCC3)on1	1.26µM*	.	?	.	10.7µM*	?
Cc1ccc(S(=O)(=O)Nc2ccc(-c3cn4ccc(C)cc4n3)cc2)cc1	-2.4%	.	12.1%	.	?	-3.9%
O=C(COC(=O)c1cc(=O)[nH]c(=O)[nH]1)Nc1cccc(S(=O)(=O)N2CCCCC2)c1	-1.9%	1.2%	2.2%	3.0%	-6.2%	4.8%
CCCn1c(SCC(=O)Nc2ccc(OC)cc2)nnc1-c1ccncc1	-0.7%	-2.7%	-2.0%	-16.7%	4.8%	4.9%
CCCc1ccc2oc(C(=O)NCCc3cnn(C)c3)c(C)c2c1	3.55µM*	.	1.78µM*	.	13.5µM*	?
C/C=C/c1ccc(OCCSc2nc(C)cc(=O)[nH]2)c(OC)c1	-7.4%	14.1%	9.2%	10.0%	13.5µM*	?
Cn1cccc1CC(=O)N/N=C/c1cccc2ccccc12	4.7%	2.5%	1.7%	7.9%	-2.2%	0.7%
CC(=O)c1cc(C(=O)Nc2ccc(C(=O)O)cc2)oc1C	-1.3%	-2.8%	4.4%	0.0%	-2.8%	2.1%
CCOC(=O)N1CCN(S(=O)(=O)c2ccc(C(=O)Nc3nnc(CC)o3)cc2)CC1	-3.8%	17.8%	-4.2%	3.55µM*	15.5%	-2.1%
CC(C)(C)OC(=O)N1CCC(c2cc(=O)n3[nH]c(-c4ccc(Cl)cc4)cc3n2)CC1	0.5%	-3.7%	5.5%	-13.6%	-6.4%	-11.9%
Cc1cc(NC(=O)c2cc(-c3ccccc3)on2)no1	-1.8%	-5.4%	-1.9%	-2.4%	-19.4%	?
O=C(Nc1ccc(Br)cn1)c1ccc2ccccc2c1	1.58µM*	.	1.12µM*	.	1.9µM*	?
CC(C)(C)NC(=O)NC(=O)Cn1ccsc1=N	-2.9%	-4.2%	1.4%	3.4%	4.2%	0.8%
COc1cc(/C=N/NC(=O)c2sc3nc(C)cc(C)c3c2N)ccc1O	-2.9%	.	-7.4%	.	5.36µM*	8.7%
O=C(O)c1ccccc1NC(=O)c1cc2ccccc2oc1=O	3.55µM*	.	2.82µM*	.	7.57µM*	?
Cc1nn2c(nc1=O)SCC(c1ccccc1)=N2	2.24µM*	-0.5%	3.55µM*	?	3.0%	?
CCN(Cc1ccccc1)c1ccccc1	.	.	.	3.9%	.	.
O=C1c2sc3nc4ccccc4n3c2C(=O)N1c1ccccc1Cl	-2.9%	-0.3%	13.7%	?	?	0.7%
COc1ccc(Nc2ncnc3c2c(C)c(C)n3CCO)cc1	1µM*	.	1.58µM*	.	5.36µM*	8.2µM*
O=C(NNC(=O)c1ccccc1Cl)c1cccs1	14.6%	-2.8%	21.8%	27.6%	-14.5%	7.1%
